Measured values reported in PubChem BioAssay (NCATS).
Records with an inconclusive call do not appear. A number with no mark means an inactive call. The call rests on the fitted dose curve; in most records, active means well fitted curve in the direction sought with a large enough effect; inconclusive means small, poorly fitted or top-dose-only effect, or another doubt; inactive means no such curve, though single readings can be large or run the other way.

assay: Cytometric Cell-Based qHTS for Inhibitors of the mTORC1 Signaling Pathway in MEF (Tsc2-/-, p53-/-) Cells (AID 2660); conditions: mTORC1 pathway cytometry; series mostly up to 38.3 µM; activity change, negative = inhibition: at the top concentration;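 further: Tsc2 and p53 null MEFs carrying empty vector with compound for 24 h; percent of cells above a phospho-rpS6 to PI ratio cutoff in each well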
Excerpt: NIH Molecular Libraries Probe Production Centers Network [MLPCN]
NIH Chemical Genomics Center [NCGC]
Assay Submitter (PI): Blenis, John; Hoffman, Greg; Harvard University
NCGC Assay Overview: The mammalian target of rapamycin (mTOR) is an intracellular serine/threonine kinase Aberrant regulation of mTOR signaling plays a causative role in a number of human diseases, including cancer, benign tumors such as lymphangioleiomyomatosis (LAM) and Tuberous Sclerosis Complex (TSC), and metabolic diseases such as diabetes and obesity. This project aims to identify inhibitors of ribosomal protein S6 (rpS6) phosphorylation. The phosphorylation of rpS6 is a key event downstream of mTOR activation. The assay uses a phospho-specific antibody of phospho-rpS6 to detect inhibitors of mTOR activation. Mutations in the Tsc1 and Tsc2 genes are the underlying genetic lesions responsible for TSC, causing constitutive activation of the mTORC1 pathway and leading to profound effects on cell metabolism. Aberrant metabolism in cancer has recently received significant attention as a target to develop therapeutic agents in the treatment of cancer.1 As Tsc2-/- cells have lost the ability to respond to energy and growth factor deprivation, these cells are unable to properly down regulate cellular biosynthetic processes in response to metabolic stress, and are thus extremely sensitive to glucose deprivation-induced death.2 A central goal of this project is to explore the unique cell survival and metabolic properties of cells with Tsc1 or Tsc2 by screening for compounds that selectively target the Tsc2-/- MEFs by screening both Tsc2-/- and WT MEF cell lines. We hope to better understand these aspects of TSC physiology in order to exploit them for therapeutic benefit.
NCGC Acumen Assay Protocol Summary:
For quantitative high throughput analysis of mTORC1 signaling, we developed a cell-based assay for immuno-fluorescence based detection of rpS6 phosphorylation on the Acumen Explorer that will be used a platform for the primary small molecule screen. Mouse embryonic fibroblasts (MEFs) are cultured in 1536-well plates using DMEM + 10% FBS. Twenty-four hrs after plating, test compounds (solubilized in DMSO) are delivered and incubated with the cells for 24 hrs at 37 degree Celsius. Following the incubation, media with compound is aspirated and the cells are fixed in 4% paraformaldehyde (PFA) containing PBS + 0.2% TX-100. Next, PFA is aspirated, cells are washed two times with PBS plus 0.2% TX-100 and the cells are blocked for 1 hr at room temperature (blocking buffer: LiCOR Blocking Buffer plus 0.2% TX-100). This is followed by aspiration and staining with Alexa-488 conjugated-phospho-rpS6 Ser235/236 antibody for 2 hours at room temperature (Cell Signaling Technology # 4803, 1:50 dilution in blocking buffer). Cells are washed two times with PBS plus 0.2% TX-100, and stained with 10 uM propidium iodide (PI) for 20-25 minutes for cell number measurement (1:500 dilution of Hoescht staining is also added for IN Cell imaging). The plates are scanned on the Acumen Explorer laser scanning instrument (TTP Labtech) using the 488nm laser for simultaneous excitation of the Alexa-488 and PI. The fluorescence emission from the Alexa-488 conjugated rpS6 phospho-235/236 antibody staining is selected using a […] band pass filter. Fluorescence emission from the PI stain is selected using a 575-640 nm band pass filter. The normalized phospho-S6 staining is calculated as the ratio of the integrated Alexa 488 intensity divided by the integrated PI intensity for the single concentration rapamycin control (7.5 nM) and DMSO columns. […] Inhibition of the pathway is defined based on the normalized phospho-S6 intensity in rapamycin treated cells. […]

| Structure (SMILES) | activity change, negative = inhibition |
| --- | --- |
| CSc1ccc(C(=O)c2[nH]c(=O)[nH]c2C)cc1 | -4.38% |
| CCC(=O)c1ccc2c(c1)N(CCCN(C)C)c1ccccc1S2 | 12% |
| CN(C)CCCN1c2ccccc2Sc2ccc(C(F)(F)F)cc21 | -15.5% |
| Fc1ccc(C(c2ccc(F)cc2)N2CCN(C/C=C/c3ccccc3)CC2)cc1 | 5% |
| O=C(CCNNC(=O)c1ccncc1)NCc1ccccc1 | -1.14% |
| CCN(CC)CCCN(c1ccccc1)C1Cc2ccccc2C1 | -11.2% |
| CC(C)(C)NCC(O)c1cc(O)cc(O)c1 (stereo not given) | -2.43% |
| CCCC(C(=O)OCCN(CC)CC)(c1ccccc1)c1ccccc1 | 2.74% |
| COCCCC/C(=N\OCCN)c1ccc(C(F)(F)F)cc1 | 3.41% |
| C[C@]12CC[C@@H]3c4ccc(O)cc4C[C@@H](CCCCCCCCCS(=O)CCCC(F)(F)C(F)(F)F)[C@H]3[C@@H]1CC[C@@H]2O (stereo not given in full) | 4.8% |
| OCCN1CCN(CCCN2c3ccccc3C=Cc3ccccc32)CC1 | 7.58% |
| CC(=O)OC(C)C[N+](C)(C)C (stereo not given) | 7.63% |
| COCCc1ccc(OCC(O)CNC(C)C)cc1 (stereo not given) | -0.993% |
| c1cc(CN2CCCCC2)cc(OCCCNc2nc3ccccc3s2)c1 | 3.08% |
| CCc1c(C)[nH]c2c1C(=O)C(CN1CCOCC1)CC2 (stereo not given) | 1.58% |
| O=C(O)CP(=O)(O)O | 1.26% |
| COc1ccc(CN(CCN(C)C)c2ccccn2)cc1 | 5.71% |
| C[N+](C)(C)CCCCCCCCCC[N+](C)(C)C | 7.71% |
| CC1=C(C)C(=O)C(CCCCC#CCCCC#CCO)=C(C)C1=O | -1.04% |
| C[C@]12CCC(=O)C=C1CC[C@@H]1[C@@H]2C(=O)C[C@@]2(C)[C@H]1CC[C@]2(O)C(=O)CO | -10.5% |

| Structure (SMILES) | activity change, negative = inhibition |
| --- | --- |
| CC(C)(Oc1ccc(CCNC(=O)c2ccc(Cl)cc2)cc1)C(=O)O | -4.6% |
| FC(F)(F)c1ccccc1-n1ccnc1 | -15.2% |
| CCn1cc(C(=O)O)c(=O)c2cc3c(cc21)OCO3 | -0.707% |
| CN1C[C@H](C(=O)N[C@]2(C)O[C@@]3(O)[C@@H]4CCCN4C(=O)[C@H](Cc4ccccc4)N3C2=O)C[C@@H]2c3cccc4[nH]cc(c34)C[C@H]21 | -2.38% |
| NC(N)=N/N=C/c1c(Cl)cccc1Cl | -0.318% |
| Cc1scc2c1N(C(=O)CN1CCN(C)CC1)c1ccccc1NC2=O | -1.25% |
| CCN(Cc1ccncc1)C(=O)C(CO)c1ccccc1 (stereo not given) | 0.934% |
| CCCCNc1c(C(=O)OCC)c(C)nc2c1cnn2CC | 3.2% |
| C[N+](C)(C)CCOC(N)=O | 3.76% |
| CCN(CC)CCNC(=O)c1ccc(NC(C)=O)cc1 | 4.09% |
| CCN1CCC[C@H]1CNC(=O)c1c(O)c(Cl)cc(Cl)c1OC | -3.24% |
| CNCCCN1c2ccccc2CCc2ccccc21 | 8.05% |
| COCCOC(=O)C1=C(C)NC(C)=C(C(=O)OC(C)C)C1c1cccc([N+](=O)[O-])c1 (stereo not given) | -1.78% |
| NC(=O)c1ncn([C@@H]2O[C@H](CO)[C@@H](O)[C@H]2O)c1O | -15.8% |
| COc1ccc(CCN(C)CCCC(C#N)(c2cc(OC)c(OC)c(OC)c2)C(C)C)cc1OC (stereo not given) | 3.54% |
| CO[C@@]1(NC(=O)CSCC#N)C(=O)N2C(C(=O)O)=C(CSc3nnnn3C)CS[C@@H]21 | 6.9% |
| COC(=O)[C@@H](N)Cc1ccc(O)c(O)c1 | 1.15% |
| CC1=NS(=O)(=O)c2cc(Cl)ccc2N1 | 4.95% |
| CNC1(C)C2CCC(C2)C1(C)C (stereo not given) | -1.02% |
| CC(=O)[C@@]1(O)CC[C@H]2[C@@H]3CCC4=CC(=O)CC[C@]4(C)[C@H]3CC[C@@]21C | -0.116% |
